Experimental findings from PubChem BioAssay (Tox21) are described below.

The structures appear in SMILES notation. “And” between values parts separate entries of the source, which are not always exact repeats. Equal values may be shown once. Records with an inconclusive call do not appear. The source made the active and inactive calls. Calls follow the shape of the dose curve; as a rule, active = well fitted activation curve with a large enough effect in the repeat runs; inconclusive = weak or mixed curves; inactive = flat fitted curve, though single readings scatter.
% is scaled to controls: 0 for no effect and ±100 for the full control effect; potency is read from the fitted curve at half-maximal effect.

This experiment in a line: A CellTox Green Cytotoxicity Assay to monitor cytotoxicity in HEK293 cells - 32 hour (AID 1224881). Also: nearly all actives have a fitted effect of over 40% in size. As to conditions: CellTox Green fluorescence; series mostly up to 76.8 µM. From the text:
National Center for Advancing Translational Sciences [NCATS]
NIH Chemical Genomics Center [NCGC]
U.S. Environmental Protection Agency [EPA]
National Institutes of Environmental Health Sciences [NIEHS]
National Toxicology Program [NTP]
Cell-based models are critical for drug discovery. Determining the natural cytotoxic effects resulting from test compounds is an essential research activity. A CellTox Green Cytotoxicity Assay to monitor cytotoxicity in real time of continues cell culture during 40 hours of the compound treatment was used to screen Tox21 10K library compounds in Hek293 cells. CellTox Green Cytotoxicity Assay is a nonlytic, homogeneous, biofluorescent method to measure cytotoxicity in cell culture after experimental manipulation. The assay system uses a proprietary asymmetric cyanine dye that is excluded from viable cells but preferentially stains the dead cell's DNA. […] Viable cells produce no appreciable increases in fluorescence. Therefore, the fluorescence signal produced by the binding interaction with dead cell DNA is proportional to cytotoxicity.
The mixture of Hek293 cell suspension and reagents were dispensed at 600cells/6 ul/well in 1536-well tissue culture treated black solid bottom plates using a Multidrop dispenser. After the assay plates were incubated at a 37 C/5% CO2 incubator for 5 hours, 23 nL of compounds dissolved in DMSO, positive and negative controls was transferred to the assay plate by a pintool work station. The plates were incubated at 37 C for 40 hours. The fluorescence intensity were measured at 0h, 8h, 16h, 24h, 32h and 40h time points using ViewLux plate reader during compound treatment.
On to `Cc1ccc(N(SC(F)(Cl)Cl)S(=O)(=O)N(C)C)cc1`, for which the Potency is 5.49 µM (active).

On to `Nc1ccc([N+](=O)[O-])cc1`, for which the Potency is 38.9 µM (active). On to `CC1COC(Cn2cncn2)(c2ccc(Oc3ccc(Cl)cc3)cc2Cl)O1` (stereo not given), for which the Potency entry was “inactive”. For the compound `Clc1ccccc1-c1ccccc1Cl`, the Potency was 31.4 µM (active). On to `Oc1c(I)cc(I)cc1I`, for which the Potency entry is “inactive”.

On to `COc1cc(OC)c(OC)cc1C=O`, for which the Potency entry was “inactive”. Same read-out and setting: in the case of `CCOC(=O)C(O)(c1ccc(Cl)cc1)c1ccc(Cl)cc1` it was 44.1 µM (active); in that of `COc1ccc(C(c2ccc(OC)cc2)C(Cl)(Cl)Cl)cc1`, “inactive”; in that of `O=C(c1ccccc1)C(Cl)Cl`, 34.7 µM (active). Take `ClC1=C(Cl)[C@]2(Cl)[C@@H]3[C@@H](Cl)[C@H]4O[C@H]4[C@@H]3C1(Cl)C2(Cl)Cl`: the Potency was 54.9 µM (active).

Turning to `C[C@]12CC[C@@H](O)C[C@@H]1CC[C@@H]1[C@@H]2CC[C@]2(C)C(=O)CC[C@@H]12`, the Potency is 54.9 µM (active). Consider `OCC(c1ccc(Cl)cc1)c1ccc(Cl)cc1`, for which the Potency was 38.9 µM (active).

In the case of `N#Cc1cc([N+](=O)[O-])ccc1N`, the Potency entry was “inactive”. With `Cc1ccc2nc3sc(=O)sc3nc2c1`, the cytotoxicity increase is -11.5% [at 15.8 µM] (inactive). On to `OC(Cc1ccccc1Cl)(Cn1[nH]cnc1=S)C1(Cl)CC1` (stereo not given), for which the Potency result was “inactive”.

For `CCN(CC)C(=O)Cl`, the Potency entry is “inactive”. Regarding `O=[N+]([O-])c1c(Cl)c(Cl)cc(Cl)c1Cl`, the Potency is 43.6 µM (active).

On to `CN1CSC(=S)N(C)C1`, for which the Potency was 6.13 µM (active) and 9.75 µM (active). Same read-out and setting: to `O=S(=O)(C(Cl)(Cl)Cl)C(Cl)(Cl)Cl` belongs 19.5 µM (active); to `O=C1C(I)=CC(=C(c2cc(I)c(O)c(I)c2)c2ccccc2C(=O)O)C=C1I`, “inactive”.
